# Experimental data taken from the supplement of paper PMC6555819.
# Tested on: LXRb:RXRa (NR concentration 270 nM, RXRa partner concentration 90 nM)
# Assay: PBM binding z-score (relative to random genomic background probes); higher = stronger binding; sequences stand for … in GC…GCGATTGACAGCGTAGAATGAAGG
# Outline: (§1)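 Random background probes are the reference for binding z-scores. These scores derive from regression-normalized fluorescence on custom Agilent 4×180K protein-binding microarrays incubated 1 h with ligand-free nuclear receptor dimers. Binding was detected with antibodies against each partner (one per run).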
row,Sequence,PBM binding z-score
1,TAGCTTAGGTCATGGGCCAGTATACCACGCGAAC,2.77
2,ACAGACAGGTGATGAAGGTAACTCGGGCTATCAT,-0.291
3,GCTGCTAGGTCAGGTTGGTCACCTAACGGGTACG,0.43
4,ATCTCTAGGTAACAAGTCCAGTGAAAGAGAGGAC,0.148
5,CCTTACGGGTCACTCCAGGGTATAGCATCGGAGT,3.85
6,TCTGCAAGGTCAACGATGGTCAGCTAATCTGCTA,4.06
7,CCGAGTAGGTTATTGGGCATTCAGGCAACGGTGA,-0.0396
8,TCATGTAGGTAAATGCTAGGTGAAAGTCCGATCT,0.503
9,ACTTACGGGTCAACGAGGTTATAGTACGCGTATA,4.53
10,TAGCCTAGGTCATTGGGCCAGTATTGTACGCATC,2.28
11,GCTTACGGGTCAAAGGTTATAGCTTGAATAGAAT,5.39
12,CCGACTGGGGCATGAGGTTACCATAAGCCAGCCC,0.386
13,TCGAGTACGTTAGGGGCATTCAGAATGGCGTCGA,0.0159
14,TCTTGTAGATCTAAGGTTAAGAAAGCCGAAGCCT,1.16
15,CCGAGTAGGTTATAGGGCATTCAGGCAACGGTGA,0.765
16,GTGACTGGGGCATCAGCAGGTTACCATAACTTAA,0.942
17,CCTTACGGGTCACTACAGGTTATAGCATCGGAGT,6.14
18,AGAATGAGGTTGTTAAGATCAGGGAATTGCGGTC,-0.0376
19,ACTAGCCGGCCAAGGGTCACTCAAGATTAGTCCG,2.59
20,CAAACTAGGTCAAGGTCACAGTCGGTTTGTGCCA,4.15

row,Sequence,PBM binding z-score
1,AGAATGAGGTTATACGGAGATCAGGGAAGAAAGT,1.7
2,CTCGAAAGGTTGGTTGAGGTGAGTATACGGATAA,0.38
3,AGTCAAAGTTCAGGACGAGGTAACTTAAAGCACG,2.1
4,TCTCGGAGGACACTAAGGTCAGAGCTTTCCAGAG,1.5
5,GGAAGGAGGGCAAAGTTGATAGCATCTGTCGACG,1.88
6,ATCGAAAGGTCGTGAGGTGAGTCTACAGAAAGGC,3.17
7,AGTCAAAGTTCATCTAGGTACCGTAAGATATGCT,3.95
8,AGAATGAGGCTATTAAGATCAGGGAATTGCGGTC,-0.728
9,TCGAGTAGGTTAGTGGCATTCAGAATGGCGTCGA,-0.122
10,CCTAGCAGGCCAGGGTCCCTCAAGCATTTCGCTT,-0.712
11,TCATATAGGTAAACAGGTCAAAGTCCGTAAGTTA,3.12
12,CGAACTAGTTCAGAACAGGACAGTGAAGGATGAT,-0.449
13,TCATATAGGTAAACAGGTGAATGTCCGTAAGTTA,0.963
14,ATCTCTAGGTAACAAGTTCAGGGAAAGAGAGGAC,1.09
15,AGAACGAGGACAATGAGTTGATAGCACGGGTGGC,-0.706
16,AGAGTGAGGTTAAGATCAGGGAAACAGAATACAT,2.44
17,CCTACTGGGCCATCAGGTCATCGATATCAACGTT,1.38
18,TCTAGTTGGTCAAAGGTCACTCACTCGAAATGCG,5.13
19,CGTCCAAGGTCAAGGTAAGTGAAAGAGACTCGAA,3.72

# Tested on: LXRb homodimer (NR concentration 270 nM)
# Assay: as above
# Outline: as §1
row,Sequence,PBM binding z-score
1,TAGCTTAGGTCATGGGCCAGTATACCACGCGAAC,0.0949
2,ACAGACAGGTGATGAAGGTAACTCGGGCTATCAT,-0.168
3,GCTGCTAGGTCAGGTTGGTCACCTAACGGGTACG,-0.281
4,ATCTCTAGGTAACAAGTCCAGTGAAAGAGAGGAC,0.685
5,CCTTACGGGTCACTCCAGGGTATAGCATCGGAGT,-0.114
6,TCTGCAAGGTCAACGATGGTCAGCTAATCTGCTA,0.582
7,CCGAGTAGGTTATTGGGCATTCAGGCAACGGTGA,-0.644
8,TCATGTAGGTAAATGCTAGGTGAAAGTCCGATCT,0.151
9,ACTTACGGGTCAACGAGGTTATAGTACGCGTATA,0.951
10,TAGCCTAGGTCATTGGGCCAGTATTGTACGCATC,0.642
11,GCTTACGGGTCAAAGGTTATAGCTTGAATAGAAT,0.468
12,CCGACTGGGGCATGAGGTTACCATAAGCCAGCCC,-1.09
13,TCGAGTACGTTAGGGGCATTCAGAATGGCGTCGA,-1.01
14,TCTTGTAGATCTAAGGTTAAGAAAGCCGAAGCCT,-0.127
15,CCGAGTAGGTTATAGGGCATTCAGGCAACGGTGA,-0.185
16,GTGACTGGGGCATCAGCAGGTTACCATAACTTAA,-0.399
17,CCTTACGGGTCACTACAGGTTATAGCATCGGAGT,0.211
18,AGAATGAGGTTGTTAAGATCAGGGAATTGCGGTC,-0.0779
19,ACTAGCCGGCCAAGGGTCACTCAAGATTAGTCCG,-0.832
20,CAAACTAGGTCAAGGTCACAGTCGGTTTGTGCCA,0.607

row,Sequence,PBM binding z-score
1,AGAATGAGGTTATACGGAGATCAGGGAAGAAAGT,0.0612
2,CTCGAAAGGTTGGTTGAGGTGAGTATACGGATAA,-0.269
3,AGTCAAAGTTCAGGACGAGGTAACTTAAAGCACG,0.364
4,TCTCGGAGGACACTAAGGTCAGAGCTTTCCAGAG,-0.615
5,GGAAGGAGGGCAAAGTTGATAGCATCTGTCGACG,1.01
6,ATCGAAAGGTCGTGAGGTGAGTCTACAGAAAGGC,0.35
7,AGTCAAAGTTCATCTAGGTACCGTAAGATATGCT,1.62
8,AGAATGAGGCTATTAAGATCAGGGAATTGCGGTC,-0.68
9,TCGAGTAGGTTAGTGGCATTCAGAATGGCGTCGA,-1.05
10,CCTAGCAGGCCAGGGTCCCTCAAGCATTTCGCTT,-1.31
11,TCATATAGGTAAACAGGTCAAAGTCCGTAAGTTA,0.433
12,CGAACTAGTTCAGAACAGGACAGTGAAGGATGAT,-0.667
13,TCATATAGGTAAACAGGTGAATGTCCGTAAGTTA,0.0472
14,ATCTCTAGGTAACAAGTTCAGGGAAAGAGAGGAC,1.23
15,AGAACGAGGACAATGAGTTGATAGCACGGGTGGC,-0.434
16,AGAGTGAGGTTAAGATCAGGGAAACAGAATACAT,1.09
17,CCTACTGGGCCATCAGGTCATCGATATCAACGTT,-0.672
18,TCTAGTTGGTCAAAGGTCACTCACTCGAAATGCG,2.23
19,CGTCCAAGGTCAAGGTAAGTGAAAGAGACTCGAA,0.343
